Broadly, the Kd is the equilibrium constant for the complex coming apart. Low values mean higher affinity, high ones lower affinity.

Here are results for 16 compounds from paper PMC5540273 (PLoS ONE, 2017).

One test concerns T1, PIP5K2C.
T1 construct: gene PIP4K2C

The next test relates to T2, PKAC-alpha.
T2 construct: gene PRKACA

The subject of the next test is T3, PIK4CB.
T3 construct: gene PI4KB

In the next test the test system is T4, PKAC-beta.
T4 construct: gene PRKACB
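Also: kd values determined as follow-up on hits from a single-replicate KINOMEscan panel screen.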

`COc1cc2ncnc(Nc3ccc(OCc4ccccc4Br)c(Cl)c3)c2cc1OC.Cl` [GI261590]: the Kd in the test on PKN1 and in the test on PRKCQ was greater than 10000 nM throughout.

For the compound `Fc1cccc(COc2ccc(Nc3ncnc4sc(-c5ccc[nH]5)cc34)cc2Cl)c1` [GW707818], the Kd in the test on PRKCH was greater than 10000 nM.

Compound `CNc1nccc(-c2c(-c3ccc(F)cc3)ncn2C2CCN(C)CC2)n1` [SB-222903] returned a Kd in the test on PIP5K2C of 39 nM.

Regarding `COc1cc2c(Nc3cccc(NC(=O)c4ccccc4)c3)ncnc2cc1OCCCN1CCOCC1` [GSK223810], in the test on PKAC-alpha, the Kd is greater than 10000 nM. On to `Cc1cccc(-c2nc(Nc3ccc4[nH]nnc4c3)c3ccccc3n2)n1` [GW867587], for which the Kd in the test with PRKD1 stood at 61 nM; with PRKD2, 83 nM. Regarding `Cl.Cl.c1ccc(-c2cc3ccncc3cc2OC2CCNCC2)cc1` [GSK1122999], the figures for the Kd in the test on PRKCE and in the test on PRKCH were 640 nM and 390 nM, respectively. For the compound `CSc1nn2c(=O)cc(N3CCOCC3)nc2n1Cc1cccc(Cl)c1Cl` [GSK2347225], in the test with PIK3CD, the affinity, expressed as Kd, was 240 nM.

On to `O=C(c1ccc(-c2cc(-c3c[nH]nc3-c3ccccn3)ccn2)cc1)N1CCCC1` [GW792479], for which the Kd with PIM1 was greater than 10000 nM; with PIP5K2C, 21 nM; in the test on PRKCI it was greater than 10000 nM. Take `CNc1nccc(-c2c(-c3ccc(F)cc3)ncn2CCCN2CCOCC2)n1` [SB-222516]: the Kd in the test on PIM3 was greater than 10000 nM. In turn, `CN1CCC(n2cnc(-c3ccc(F)cc3)c2-c2ccnc(NC3CCNCC3)n2)CC1` [SB-229482] gave a Kd with PIP5K2C of 220 nM. Consider `O=C(Nc1ccccc1F)NC1CCN(c2ccnc(Nc3ccc(F)cc3)n2)C1` (stereo not drawn) [GSK1379722], for which the Kd with PIK4CB was greater than 10000 nM. In the test on PIP5K1C, `Nc1nc(-c2ccccn2)c(-c2ccnc3ccccc23)s1` [GW548057] registered a Kd greater than 10000 nM. With `NC(=O)c1sc(-n2cnc3ccccc32)cc1OCc1ccccc1F` [GSK1024306], the Kd in the test with PLK1 came to 9.6 nM; in the test on PLK2, 25 nM; in the test on PLK3, 52 nM. Regarding `CC(C)(C)c1ccc(-n2cnc3c(N)ncnc32)cc1` [SKF-97263], the Kd with PIK3CG stood at 2400 nM. `CCc1nc(-c2cccc(C)c2)c(-c2ccnc(NC(=O)c3ccccc3)c2)s1` gave a Kd in the test with PIP5K2C of 4100 nM. For the compound `C[C@@H]1CCN(C(=O)CO)C[C@@H]1N(C)c1ncnc2[nH]ccc12`, the Kd in the test on PKAC-beta and with PKMYT1 was greater than 10000 nM each time.
